The structures appear in SMILES notation. “And” between values parts separate entries of the source, which are not always exact repeats. Identical values can stand only once. About 83,000 compounds went through this panel and 20% of them were active in at least one assay; those are over-represented in the sample as a whole.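 Note: values are percent growth. 100 is the growth of untreated cells, values between 100 and 0 indicate rising inhibition; between -100 and 0 indicates cell death.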 Values without a mark were called inactive. The source made the active and inactive calls. How the source made its calls: active means growth percent below 10; inactive means the rest.

36 compounds from PubChem BioAssay (NCI) can be followed below.

The subject of the assay is MDA-MB-468 breast. The assay is described as follows: NCI-60 one-dose screen, 48 h (100 = growth as untreated, 0 = no growth, -100 = all killed). The conditions noted are these: 10 µM unless noted.
Take `O=C1Nc2ccccc2SC1c1ccccc1Cl` (stereo unspecified): the growth is 29.9%. The figure for `O=C1CCCc2nc(Nc3ccc(S(=O)(=O)Nc4ccc([N+](=O)[O-])cc4)cc3)ncc21` is 99.8%. For the compound `C#CC(F)(F)[C@]1(O)CC[C@H]2[C@@H]3CCC4=CC(=O)CCC4=C3[C@@H](c3ccc(C4CC4)cc3)C[C@@]21C`, the growth is 33.8%. As to `Oc1c(C(Nc2ccccc2Br)c2ccccc2)ccc2cccnc12` (stereo unspecified), the growth is -4% (active). The value for `CC(C)(O)C1CCCN1C(=O)c1ccccc1I` (stereo unspecified) was 73%; that for `COc1cc2oc(-c3ccc(O)cc3)cc(=O)c2c(O)c1I` was 105%. Take `Cc1c2c(cc[n+]1Cc1ccc(F)cc1)c1ccc(OCc3cccc(F)c3)cc1n2Cc1cccc(F)c1`: the growth is -85.6% (active).

Regarding `CCN(CC)CCOc1ccc(/C=N/Nc2nc3c([nH]2)c(=O)n(C)c(=O)n3C)cc1`, the growth was 102% and 121%. Take `CN1CCN(C(=O)[C@@]2(C)CC[C@]3(C)CC[C@]4(C)C(=CC[C@@H]5[C@@]6(C)CCC(=O)NC(C)(C)[C@@H]6CC[C@]54C)[C@@H]3C2)CC1`: the growth was 13.5%.

Turning to `CCCC(=O)NC(c1cccnc1)c1cc(C(C)=O)c2cccnc2c1O` (stereo unspecified), the growth was 15.8%.

On to `CSc1nn(-c2ccccc2)c2ncnc(Oc3ccccc3)c12`, for which the growth is 88.6%. The figure for `CC1(C)NCCC[C@]2(C)[C@H]3CC[C@@H]4[C@H]5[C@H](C(=O)/C=C/c6ccco6)CC[C@]5(CO)CC[C@@]4(C)[C@]3(C)CC[C@@H]12` is 87.9%; for `CC(O)Cc1c[nH]c(=O)[nH]c1=O` (stereo unspecified) it is 121%; for `COc1cc(/C=N/NC(=O)c2ccc(-n3cc(-c4ccccc4)nn3)cc2)cc(OC)c1OC` it is 31.6%. In the case of `CCNC(=O)N1CCc2cc(OC)c(OCCc3ccc(OC)cc3)cc2C1c1ccc(OC)cc1C` (stereo unspecified), the growth is 12.6%. The figure for `CCN(CC)CCOC(=O)c1ccc(NC(=O)Nc2cccc(Cl)c2)cc1` is 103%.

In the case of `Cc1cc(C(=O)Nc2ccc(SC#N)cc2)c(C)o1`, the growth is 96.1%. Regarding `CCNC(=O)Oc1ccc(/C(=C(/C)c2ccccc2)c2ccc(OCCN3CCCCCC3)cc2)cc1`, the growth was -16.9% (active). As to `O=c1[nH]cnc2nc[nH]c12`, the growth was 100%. Take `Cc1ccc2c(c1)C(=O)/C(=C/c1ncc([N+](=O)[O-])n1C)O2`: the growth is 52.4%. The value for `COc1cccc(NC(=O)c2sc3nc4c(cc3c2N)CN(Cc2ccccc2)CC4)c1` was 64.4%; that for `CN(C)c1nc(N)nc(Cn2c(-c3nonc3N)nc3ccccc32)n1` was 23.2%; that for `S=C(c1ccc2c(c1)OCO2)N1CCN(c2ccccc2Cl)CC1` was 80.8%. Regarding `C=C1C(=O)O[C@H]2[C@H]1CC/C(CNC(=O)/C=C/c1cc(OC)c(OC)c(OC)c1)=C\CC[C@@]1(C)O[C@@H]21`, the growth is -57.6% (active).

Consider `O=C(Nc1ncc(Cc2ccccc2)s1)c1cc(-c2ccccc2)nc2ccccc12`, for which the growth was 103%. The value for `O=C(c1ccccc1)C(Cl)C(Cl)c1ccccc1` (stereo unspecified) was 17.6%; that for `CCOC(=O)c1c2c(c(C)n1Cc1ccc(OC)cc1)-c1nc(N)ncc1CC2` was 107%; that for `CC(C)Cn1cnc2c(=O)[nH]c(N)nc21` was 91.6%. As to `Cc1c(-c2ccccc2)[nH]c2ccccc12`, the growth was 88.1%.

As for `COc1ccc(C(=O)/C=C/c2c(C(F)(F)F)nc3ccccn23)cc1OC`, the growth is -59.9% (active). For the compound `COc1ccc(C(=O)C2C(C#N)C(C#N)C3c4ccccc4C=CN23)cc1` (stereo unspecified), the growth is 64.8%. `O=C(Oc1cccnc1)c1ccsc1Nc1ccnc(C(F)(F)F)c1`: the growth is 17%.

With `Cc1c(Cl)cccc1NC(=O)c1sc2nc3c(cc2c1N)CCCCCC3`, the growth was 26.5%. The value for `Brc1ccc(-c2[nH]ncc2-c2c[nH]c3ccccc23)cc1` was 99.5%. The value for `COC1C[C@H](O[C@@H]2C[C@H](O[C@@H]3C[C@H](O[C@@H]4C(=O)c5c(cc6cc(O[C@H]7C[C@@H](O[C@H]8C[C@@H](O)[C@H](O)C(C)O8)[C@H](O)C(C)O7)c(C)c(O)c6c5O)C[C@H]4C(OC)C(=O)[C@@H](O)[C@@H](C)O)OC(C)[C@H]3O)OC(C)[C@@H]2O)OC(C)[C@@H]1O` (stereo partly specified) was -55% (active).

For `CN1CCN(CCCOc2ccc3ncnc(Nc4ccc(Oc5cccc(C(F)(F)F)c5)c(Cl)c4)c3c2)CC1`, the growth was -24.2% (active).
